# Screening data deposited in PubChem BioAssay by National Center for Advancing Translational Sciences (NCATS).
# ATXN2 expr inh = inhibitors of ATXN2 expression. HEK-293 ATXN2-luciferase reporter, luminescence, 24 h. 360,000 compounds, 0.72% hits. AID 1745845. Potency, µM (titrated, usually from 57 µM), for inactives: top-dose activity change, negative = inhibition, hits mostly inhibitors; also: potency is read from the fitted curve at half-maximal effect; % is scaled to controls: 0 for no effect and ±100 for the full control effect; nearly all actives have a fitted effect of over 55% in size
#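 qHTS (up to 57 uM final) was run with 24 h compound exposure of reporter cells at 37 °C. Each well was multiplexed: SteadyGlo luminescence measured ATXN2-luciferase expression after a fluorogenic Gly-Phe-AFC viability readout (25 uM final).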
# S2 tox = cell viability loss in ATXN counter-screen. S2 cells (HEK-293 line with an ATXN2-luciferase reporter) viability, CellTiter-Fluor protease fluorescence, 24 h. 400,000 compounds, 0.49% hits. Potency, µM (top dose mostly 56.7 µM), hits mostly cytotoxic. AID 651635; also: potency is read from the fitted curve at half-maximal effect; nearly all actives have a fitted effect of over 40% in size
# TGFb SMAD3 inh = inhibitors of TGF-b signaling. HepG2 CAGA-GFP TGF-b/SMAD3 reporter, GFP fluorescence, 18 h; TGF-beta stimulated, 500 pg/mL final. Potency, µM (series often up to 46.1 µM), for inactives: at the top dose activity, negative = inhibition, usual class: inhibitors. AID 588855. 410,000 compounds, 1.2% hits; also: potency is read from the fitted curve at half-maximal effect; % is scaled to controls: 0 for no effect and ±100 for the full control effect; nearly all actives have a fitted effect of over 65% in size
#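 HEPG2 CAGA-GFP cells (1000/well, DMEM with 1% FBS) were pre-incubated 2 h at 37 degrees C, given compound by pin tool, then stimulated with TGF-beta at 500 pg/mL final for 18 h before per-cell GFP fluorescence imaging.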
# DRD3 agonist = activates the human D3 dopamine receptor. P35462. D3R DiscoveRx beta-arrestin cells, luminescence, 90 min. max activation, %. 410,000 compounds, 0.58% hits. AID 652048; in the data active = max activation above about 30%; also: 0% is about no effect
# Target sequence (P35462 whole entry, looked up): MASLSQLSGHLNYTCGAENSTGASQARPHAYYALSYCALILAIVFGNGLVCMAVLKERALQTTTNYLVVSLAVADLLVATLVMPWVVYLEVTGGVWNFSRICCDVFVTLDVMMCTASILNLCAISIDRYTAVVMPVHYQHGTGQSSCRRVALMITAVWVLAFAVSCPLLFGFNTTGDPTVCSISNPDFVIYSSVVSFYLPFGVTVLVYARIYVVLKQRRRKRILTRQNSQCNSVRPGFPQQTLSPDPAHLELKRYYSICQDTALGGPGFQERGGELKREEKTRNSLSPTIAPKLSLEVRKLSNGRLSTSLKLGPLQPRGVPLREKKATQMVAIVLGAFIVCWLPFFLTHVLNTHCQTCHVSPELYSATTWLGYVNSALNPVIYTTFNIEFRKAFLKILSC
#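 Agonist mode: compounds and dopamine controls were applied to plated cells for 90 min at 37 degrees C after an overnight attachment at 1500 cells/well. Luminescent read-out followed 30 - 60 minutes at room temperature with DiscoveRx detection reagent.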
# DRD3 antagonist = antagonists of human D3 dopamine receptor; P35462; D3R cells, DiscoveRx beta-arrestin luminescence, antagonist mode; active compounds read low; max response, negative = inhibition, %; 360,000 compounds, 2.5% hits; in the data active = max response below about -50%; inconclusive = no clear call, values can overlap the other calls; also: % is scaled to controls: 0 for no effect and ±100 for the full control effect
#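 Cells plated overnight at 1500 cells/well, then exposed to library compounds with dopamine controls for 90 minutes at 37 degrees C. DiscoveRx reagent added for 30–60 minutes at room temperature; luminescence read, quantitative HTS format.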
# HepG2 viability = counter-screen for TGF-b inhibitors: cytotoxicity in HepG2 cells | AID 588856 | Potency, µM (highest dose often 46.1 µM), without a hit: top-dose activity change, negative = cytotoxicity, actives largely listed as cytotoxic | 410,000 compounds, 0.76% hits | HepG2 CAGA-GFP viability, ATP luminescence, 18 h; also: potency is read from the fitted curve at half-maximal effect
#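 CellTiter-Glo luminescence gave cytotoxicity after 18 hours at 37 degrees C. The cells were HepG2 CAGA-GFP in 1% FBS DMEM, stimulated with 500 pg/mL TGF-beta after compound addition. %Activity was normalised to no-cell wells (complete cell-killing) and DMSO (no toxicity), and curves were fitted and classified.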
# * hit, by the source's call; i = inactive; ? = inconclusive; . = no result given; [ ] = remark or other dose. An excerpt weighted towards active compounds, which were near 4.7% of everything screened. Unless noted, calls follow the shape of the dose curve; as a rule, active = well fitted curve in the direction sought with a large enough effect; inconclusive = small, poorly fitted or top-dose-only effect, or another doubt; inactive = no such curve, though single readings can be large; an effect the other way counts as inactive or inconclusive.
SMILES,ATXN2 expr inh,S2 tox,TGFb SMAD3 inh,DRD3 agonist,DRD3 antagonist,HepG2 viability
CNCC/C=C1/c2ccccc2CSc2ccccc21,-12.9%,i,?,0.4,-80.6*,-60.9%
CCc1ccc(S(=O)(=O)NCc2cccn2Cc2cccc(C)c2)cc1,?,?,?,-2.3,.,-100.3%
CCC(C)NC(=O)c1sc2ncccc2c1-n1c(C)ccc1C (centres undefined),-10.9%,i,-20.7%,-17.8,.,-32.3%
CCn1c(SCC(=O)N/N=C/c2ccc(OC)c(OC)c2)nc2ccccc21,5.5%,i,41.7%,9.3,15.7,4.9%
COc1ccc(CSc2nc3ccncc3n2CC(=O)Nc2cc(C)cc(C)c2)cc1,3.9%,i,?,-22.6,.,-29.4%
COc1ccc(S(=O)(=O)c2c(Nc3ccccc3F)sc(C(=O)c3cccc(OC)c3)c2N)cc1,.,.,-5.6%,-17.9,.,-17.2%
N#Cc1c(-c2ccccc2)cc(-c2cccs2)nc1SCC(=O)O,-22.8%,i,-24.0%,-16.1,-55.2*,-9.5%
CN1CCN(C(=O)c2cc3c(c(-c4cccc(Br)c4)n2)[C@H](CCO)N(S(=O)C(C)(C)C)C3)CC1 (some centres undefined),3.4%,i,2.5%,-13.9,-50.2*,2.4%
COc1ccc(C(=O)O)cc1S(N)(=O)=O,-16.2%,i,-3.4%,-12.2,-59.9*,-30.6%
Cc1cc(C)c(C(O)c2ncc(-c3ccccc3C)[nH]2)c(C)c1 (centres undefined),-14.4%,i,-8.7%,-8.6,-55.9*,-20.0%
COCCCNC(=O)c1ccc(N2CCOCC2)c(NS(=O)(=O)c2ccc(OC)cc2)c1,10.2%,i,2.6%,4.8,-73.3*,-32.7%
COC(=O)c1sccc1NC(=O)c1cc(C)on1,2.5%,i,-48.7%,-9.7,-53.3*,-12.7%
CCCN1CCN(CCNC(=O)Nc2ccccc2OCC)CC1,8.1%,i,33.7%,-3.1,.,0.8%
O=C(NCCNC[C@@H](O)COc1ccc(O)cc1)N1CCOCC1,.,i,.,.,.,.
O=S(=O)(c1ccccc1C(F)(F)F)N1CCN(S(=O)(=O)c2ccccc2C(F)(F)F)CC1,-6.5%,i,-2.0%,-1.8,6.3,1.3%
O=[N+]([O-])c1cc(Br)cc(/C=N/n2cnnc2)c1O,-18.1%,i,40.1%,-10.6,?,16.2%
CC(=O)Nc1sc2c(c1CN1CCN(c3ccccn3)CC1)CCCC2,-2.6%,i,?,-23.0,-62.2*,-28.7%
Cc1cccc(C)c1C(O)c1ncc(-c2cccc3ccccc23)[nH]1 (centres undefined),-4.9%,i,1.5%,0.8,-75.7*,-37.2%
O=C(Nc1ncnc2nc[nH]c12)c1ccccc1,.,.,0.6%,.,.,-0.3%
Cc1c(C(=O)N2CCC(C)CC2)c(S(=O)(=O)N(Cc2ccccc2)C(C)(C)C)c(C)n1C,.,.,-29.4%,2.7,.,-26.9%
CCCNC(=S)NCCN1CCCCC1,1.0%,i,37.4%,-1.0,-62.5*,0.0%
COc1cc(C)c(S(=O)(=O)N2CCOCC2)cc1C,2.7%,i,-11.9%,-1.0,-85.3*,8.4%
O=C(Nc1ccc(C(=O)NCCCN2CCN(c3ccc(F)cc3)CC2)cc1)C1=CSCCO1,25.4%,.,6.6%,-22.1,-92.4*,-36.4%
C=C1C(CCl)(CCl)C2(Cl)C(Cl)C(Cl)C1(Cl)C2(Cl)Cl (centres undefined),.,.,.,3.4,.,.
Cc1cccc(NC(=S)NC2CC3CCCC(C2)N3Cc2ccccc2)c1C (centres undefined),.,i,?,-8.5,-100.3*,-21.7%
SMILES,ATXN2 expr inh,S2 tox,TGFb SMAD3 inh,DRD3 agonist,DRD3 antagonist,HepG2 viability
CCn1c2ccccc2c2cc(/C=N/NC(=O)c3ccc(O)cc3)ccc21,?,i,?,8.1,24.0,10.2%
O=C(Nc1ccncc1)Nc1cccc(Cl)c1,-19.1%,i,-11.9%,-7.4,4.1,-24.0%
c1ccc(C2[C@H]3CN(Cc4cccnc4)[C@H](c4ccccc4)C34CC2(c2ccccc2)C4)cc1 (some centres undefined),-10.1%,?,?,-8.9,0.6,-17.6%
Cc1ccc(C(=O)Nc2cccc(C(F)(F)F)c2)cc1Nc1cncnc1,?,?,?,5.0,38.5,-33.9%
COCC1CCCN(Cc2ccc3c(c2)CN(C(=O)c2sc(C)nc2C)CCO3)C1 (centres undefined),.,i,.,.,.,.
OC(COC(c1ccccc1)c1ccccc1)CN1CCN(c2ccccn2)CC1 (centres undefined),-21.9%,i,-21.4%,55.6*,-9.2,-15.9%
O=C(COc1ccc(-c2ccccc2)cc1)N/N=C/c1ccccc1Br,-3.0%,i,?,19.7,14.4,-5.8%
C#CCOCCOCCOCCNc1nc(N2CCN(C(=O)CCCCCCCCCCNC(=O)Cn3cc(CCCCCN)nn3)CC2)nc(N2CCN(C(=O)CCCCCCCCCCNC(=O)[C@H]([C@@H](C)CC)n3cc(CCCCN=C(N)N)nn3)CC2)n1,20µM*,15.8µM*,?,-33.9,-63.2*,-101.6%
O=C(CCc1ccccc1)NC(NC(=S)Nc1ccc(Cl)cc1)C(Cl)(Cl)Cl (centres undefined),31.6µM*,.,-3.3%,-5.9,?,-95.4%
O=C(/C=C/c1ccccc1Cl)c1ccc(O)cc1,13.0%,i,?,-13.2,-16.3,-29.0%
Cc1oc(-c2cccs2)nc1CN1CC[C@@](O)(c2ccccc2)[C@H]2CCCC[C@@H]21,-13.2%,?,-21.9%,-11.7,?,-18.0%
CC(C)N(C(=O)[C@H]1C[C@H](CC(=O)NCc2cccc(C(F)(F)F)c2)C(=O)N2CCc3c([nH]c4cc(CCC(=O)N(C)C)ccc34)[C@]12C)C(C)C,?,15.8µM*,?,11.1,0.0,-22.1%
O=C(CCCN1CCN(c2ccccn2)CC1)c1ccc(F)cc1,1.8%,i,-1.5%,-17.0,0.0,-17.6%
CCc1cccc(CC)c1NC(=O)CCS(=O)(=O)c1ccc2c(c1)CCN2C(C)=O,-1.8%,i,?,-3.5,.,3.6%
CS(=O)(=O)c1ccc(C(=O)NCCN2C(=O)S/C(=C\c3cccnc3)C2=O)cc1[N+](=O)[O-],.,.,14.1µM*,1.3,17.5,-142.1%
C#CCOCCOCCOCCNc1nc(N2CCOCC2)nc(N2CCN(C(=O)CCCCCCCCCCNC(=O)[C@@H]([C@H](C)CC)n3cc(CCCCCN)nn3)CC2)n1,?,?,?,0.0,-23.1,-39.1%
Oc1ccc(/C=N/Nc2ccnc3cc(Cl)ccc23)cc1O,?,31.6µM*,?,-12.7,?,-41.2%
CC[C@]12c3[nH]c4cc(-c5ccco5)ccc4c3CCN1C(=O)[C@@H](CC(=O)NCc1ccc(OC)c(OC)c1)C[C@@H]2C(=O)N1CCN(C(=O)C2CC2)CC1,-4.6%,?,?,14.8,35.0,-4.8%
Cn1c(CN2CCCCC2)nc2cc(NS(=O)(=O)c3ccc(F)cc3)ccc21,-5.8%,i,4.6%,-32.9,-73.3*,-4.9%
COCc1cc(=O)[nH]c(SCCS(=O)(=O)c2ccc(C)cc2)n1,-17.7%,i,13.2%,3.0,2.8,19.2%
CC(C)=CCc1cc([C@@H]2CC(=O)c3ccc(O)c(CC=C(C)C)c3O2)ccc1O,?,?,12.6µM*,31.5*,56.3,-68.1%
O=C(NC(NNc1ccc([N+](=O)[O-])cc1)(C(F)(F)F)C(F)(F)F)c1ccc(Cl)cc1,?,i,?,-1.7,-74.2*,-4.8%
CCC(=O)OCCNc1cc(SCCC(=O)OC)c2nonc2c1[N+](=O)[O-],7.8%,i,?,-4.2,-14.2,-75.4%
